From PubChem BioAssay (EPA / NIEHS)
Calls of active or inactive are those of the source. The calls were made as follows: active = hit-call score of the fitted dose curve at least 0.9, where 1 is the maximum; inactive = score below 0.9.

These molecules were tested on Vascular cell adhesion molecule 1 (VCAM1), VCAM1 (gene 7412) (assay: BSK_CASM3C_VCAM1: BioMAP Diversity Plus: CASM3C Assay for Vascular cell adhesion molecule 1 (VCAM1) Biomarker Activity (AID 2283055;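 also: VCAM-1 protein level quantified by ELISA on the cells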)). Settings: primary human coronary artery smooth muscle cells; actives raise or lower the signal.

| Compound | outcome | AC50 |
| --- | --- | --- |
| CC1(C)CCC(=Cc2ccc(Cl)cc2)C1(O)Cn1cncn1 (configuration not stated) | inactive | – |
| CC1(C)C(C(=O)OC(C#N)c2cccc(Oc3ccccc3)c2)C1(C)C (configuration not stated) | inactive | – |
| CCOP(=O)(OCC)Oc1nc(Cl)c(Cl)cc1Cl | inactive | – |
| CCSC(=O)N1CCCCCC1 | inactive | – |
| CCCN(CC)CC1COC2(CCC(C(C)(C)C)CC2)O1 (configuration not stated) | inactive | – |
| COCC(=O)N(c1c(C)cccc1C)C(C)C(=O)OC (configuration not stated) | inactive | – |
| Clc1cccc(C(Cl)(Cl)Cl)n1 | inactive | – |
| CC1(C)C(C=C(Cl)Cl)C1C(=O)OC(C#N)c1cccc(Oc2ccccc2)c1 (configuration not stated) | inactive | – |
| Nc1c(Cl)c(Cl)nc(C(=O)O)c1Cl | inactive | – |
| CC(C)(C)C(=O)C(Oc1ccc(Cl)cc1)n1cncn1 (configuration not stated) | inactive | – |
| CCOc1nc(F)cc2nc(S(=O)(=O)Nc3c(Cl)cccc3Cl)nn12 | inactive | – |
| C=C(C)CN(CC)c1c([N+](=O)[O-])cc(C(F)(F)F)cc1[N+](=O)[O-] | inactive | – |
| N#Cc1c[nH]cc1-c1cccc2c1OC(F)(F)O2 | inactive | – |
| CS(=O)(=O)c1ccc(C(=O)C2C(=O)CCCC2=O)c([N+](=O)[O-])c1 | inactive | – |
| COC(=O)c1c(C(F)F)nc(C(F)(F)F)c(C2=NCCS2)c1CC(C)C | inactive | – |
| CCNP(=S)(OC)O/C(C)=C/C(=O)OC(C)C (configuration not stated) | inactive | – |
| CC(C)Oc1cccc(NC(=O)c2ccccc2C(F)(F)F)c1 | inactive | – |
| CS(=O)(=O)c1cc(C(F)(F)F)ccc1C(=O)c1cnoc1C1CC1 | inactive | – |

| Compound | outcome | AC50 |
| --- | --- | --- |
| CCC(C)n1c(=O)[nH]c(C)c(Br)c1=O (configuration not stated) | inactive | – |
| CCOC(=O)C(C)OC(=O)c1cc(Oc2ccc(C(F)(F)F)cc2Cl)ccc1[N+](=O)[O-] (configuration not stated) | inactive | – |
| COc1cc(Cl)c(OC)cc1Cl | inactive | – |
| Cc1nc(N(C)C)nc(OC(=O)N(C)C)c1C | inactive | – |
| CCCCOCN(C(=O)CCl)c1c(CC)cccc1CC | – | 24.2 µM (active) |
| COc1cc(OC)nc(NC(=O)NS(=O)(=O)c2ncccc2OCC(F)(F)F)n1 | inactive | – |
| CC(C)=CC1C(C(=O)OCc2coc(Cc3ccccc3)c2)C1(C)C (configuration not stated) | inactive | – |
| Nc1c(Cl)c(F)nc(OCC(=O)O)c1Cl | inactive | – |
| CC(C)N1C(=O)N(c2ccccc2)CSC1=NC(C)(C)C | inactive | – |
| O=C1C2CC=CCC2C(=O)N1SC(Cl)(Cl)Cl (configuration not stated) | – | 22.5 µM (active) |
| N#Cc1c(Cl)cccc1Cl | inactive | – |
| CNC(=O)N(C)c1nnc(C(C)(C)C)s1 | inactive | – |
| CCOc1nc(C(Cl)(Cl)Cl)ns1 | inactive | – |
| Cc1ccc(N=CN(C)C=Nc2ccc(C)cc2C)c(C)c1 | inactive | – |
| OC(c1ccc(Cl)cc1)(c1ccc(Cl)cc1)C(Cl)(Cl)Cl | – | 27.2 µM (active) |
| COP(=S)(OC)SCn1nnc2ccccc2c1=O | inactive | – |
| COc1ccc(-c2ccccc2)cc1NNC(=O)OC(C)C | inactive | – |
| Cc1cnc(C2=NC(C)(C(C)C)C(=O)N2)c(C(=O)O)c1 (configuration not stated) | inactive | – |

Each molecule was assayed on Collagen III, COL3A1 (gene 1281) (assay: BSK_hDFCGF_CollagenIII: BioMAP Diversity Plus: hDFCGF Assay for Collagen III Biomarker Activity (AID 2283056)). Settings: primary human foreskin fibroblasts; actives raise or lower the signal.
Method in brief: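 Human foreskin fibroblast primary cultures sampled 24 h after dosing; Collagen III quantified by ELISA. Signal fitted bidirectionally against DMSO baseline.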

| Compound | outcome | AC50 |
| --- | --- | --- |
| CC1(C)CCC(=Cc2ccc(Cl)cc2)C1(O)Cn1cncn1 (configuration not stated) | inactive | – |
| CC1(C)C(C(=O)OC(C#N)c2cccc(Oc3ccccc3)c2)C1(C)C (configuration not stated) | inactive | – |
| CCOP(=O)(OCC)Oc1nc(Cl)c(Cl)cc1Cl | – | 3.97 µM (active) |
| CCSC(=O)N1CCCCCC1 | inactive | – |
| CCCN(CC)CC1COC2(CCC(C(C)(C)C)CC2)O1 (configuration not stated) | – | 1.25 µM (active) |
| COCC(=O)N(c1c(C)cccc1C)C(C)C(=O)OC (configuration not stated) | inactive | – |
| Clc1cccc(C(Cl)(Cl)Cl)n1 | inactive | – |
| CC1(C)C(C=C(Cl)Cl)C1C(=O)OC(C#N)c1cccc(Oc2ccccc2)c1 (configuration not stated) | inactive | – |
| Nc1c(Cl)c(Cl)nc(C(=O)O)c1Cl | inactive | – |
| CC(C)(C)C(=O)C(Oc1ccc(Cl)cc1)n1cncn1 (configuration not stated) | inactive | – |
| CCOc1nc(F)cc2nc(S(=O)(=O)Nc3c(Cl)cccc3Cl)nn12 | inactive | – |
| C=C(C)CN(CC)c1c([N+](=O)[O-])cc(C(F)(F)F)cc1[N+](=O)[O-] | inactive | – |
| N#Cc1c[nH]cc1-c1cccc2c1OC(F)(F)O2 | inactive | – |
| CS(=O)(=O)c1ccc(C(=O)C2C(=O)CCCC2=O)c([N+](=O)[O-])c1 | inactive | – |
| COC(=O)c1c(C(F)F)nc(C(F)(F)F)c(C2=NCCS2)c1CC(C)C | inactive | – |
| CCNP(=S)(OC)O/C(C)=C/C(=O)OC(C)C (configuration not stated) | inactive | – |
| CC(C)Oc1cccc(NC(=O)c2ccccc2C(F)(F)F)c1 | inactive | – |
| CS(=O)(=O)c1cc(C(F)(F)F)ccc1C(=O)c1cnoc1C1CC1 | inactive | – |

| Compound | outcome | AC50 |
| --- | --- | --- |
| CCC(C)n1c(=O)[nH]c(C)c(Br)c1=O (configuration not stated) | inactive | – |
| CCOC(=O)C(C)OC(=O)c1cc(Oc2ccc(C(F)(F)F)cc2Cl)ccc1[N+](=O)[O-] (configuration not stated) | – | 6.41 µM (active) |
| COc1cc(Cl)c(OC)cc1Cl | inactive | – |
| Cc1nc(N(C)C)nc(OC(=O)N(C)C)c1C | inactive | – |
| CCCCOCN(C(=O)CCl)c1c(CC)cccc1CC | – | 12.2 µM (active) |
| COc1cc(OC)nc(NC(=O)NS(=O)(=O)c2ncccc2OCC(F)(F)F)n1 | inactive | – |
| CC(C)=CC1C(C(=O)OCc2coc(Cc3ccccc3)c2)C1(C)C (configuration not stated) | – | 12.2 µM (active) |
| Nc1c(Cl)c(F)nc(OCC(=O)O)c1Cl | inactive | – |
| CC(C)N1C(=O)N(c2ccccc2)CSC1=NC(C)(C)C | – | 26.7 µM (active) |
| O=C1C2CC=CCC2C(=O)N1SC(Cl)(Cl)Cl (configuration not stated) | – | 6.44 µM (active) |
| N#Cc1c(Cl)cccc1Cl | inactive | – |
| CNC(=O)N(C)c1nnc(C(C)(C)C)s1 | inactive | – |
| CCOc1nc(C(Cl)(Cl)Cl)ns1 | inactive | – |
| Cc1ccc(N=CN(C)C=Nc2ccc(C)cc2C)c(C)c1 | – | 13.3 µM (active) |
| OC(c1ccc(Cl)cc1)(c1ccc(Cl)cc1)C(Cl)(Cl)Cl | – | 10.3 µM (active) |
| COP(=S)(OC)SCn1nnc2ccccc2c1=O | inactive | – |
| COc1ccc(-c2ccccc2)cc1NNC(=O)OC(C)C | inactive | – |
| Cc1cnc(C2=NC(C)(C(C)C)C(=O)N2)c(C(=O)O)c1 (configuration not stated) | inactive | – |
